Screen size: about 16,000 compounds; about 5,100 (32%) were called active. Inconclusive results (about 25%) are left out. This is one part of the list. Unmarked numbers belong to inactive results. Calls follow the shape of the dose curve; as a rule, active = well fitted curve in the direction sought with a large enough effect; inconclusive = small, poorly fitted or top-dose-only effect, or effect the other way; inactive = no such curve, though single readings can be large or run the other way.
% is scaled to controls: 0 for no effect and ±100 for the full control effect.

Chain of Cytochrome P450 3A4 (Homo sapiens) (P08684 whole entry, looked up): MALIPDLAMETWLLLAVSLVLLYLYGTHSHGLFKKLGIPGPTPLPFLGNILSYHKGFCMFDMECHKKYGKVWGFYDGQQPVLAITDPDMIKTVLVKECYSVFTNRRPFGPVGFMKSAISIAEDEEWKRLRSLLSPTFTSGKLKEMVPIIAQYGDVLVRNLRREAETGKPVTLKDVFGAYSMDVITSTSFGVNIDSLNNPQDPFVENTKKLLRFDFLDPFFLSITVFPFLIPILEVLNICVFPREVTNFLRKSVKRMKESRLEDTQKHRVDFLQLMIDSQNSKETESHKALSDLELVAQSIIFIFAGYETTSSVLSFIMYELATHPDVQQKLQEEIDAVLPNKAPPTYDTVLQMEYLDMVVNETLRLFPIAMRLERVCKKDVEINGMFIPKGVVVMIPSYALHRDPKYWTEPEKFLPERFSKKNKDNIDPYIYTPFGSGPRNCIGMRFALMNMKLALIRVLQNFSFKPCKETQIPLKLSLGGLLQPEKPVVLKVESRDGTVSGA

This assay has as its target Cytochrome P450 3A4 (Homo sapiens) (UniProt P08684). The assay is described as follows: Cytochrome panel assay with activity outcomes. The note with it: recombinant CYP, pro-luciferin dealkylation, luminescence, p450-cyp3a4; series mostly up to 57.1 µM; activity, negative = inhibition: at the top concentration.
As to `COc1ccc2c(c1OC)C(=O)N(C(C)C(=O)O)C2=O` (configuration not stated), the “activity, negative = inhibition” value is 4.09%. What is called AC50 is the concentration giving half of the maximal activity seen. In the case of `COc1ccc(C(=O)N/N=C/c2cccc3cccnc23)cc1`, the AC50 was 22.4 µM (active). Same read-out and setting: for `COc1ccc(/C=N/Nc2snc(SC)c2C#N)cc1OC` the value was 8.91 µM (active); for `CC1CC(OCC(O)CN2CCN(Cc3ccccc3)CC2)CC(C)(C)C1` (configuration not stated), 8.91 µM (active); for `N#Cc1cccc(-c2cncnc2NCc2ccccc2)c1`, 1.26 µM (active). On to `CCCC[C@H](CC)CN1CN(C[C@@H](CC)CCCC)CC(C)(N)C1`, for which the activity, negative = inhibition is -17.4% [at 25.6 µM].

As to `Cc1ccc(NC(=S)NC(=O)c2c(-c3ccccc3Cl)noc2C)cc1`, the AC50 is 14.1 µM (active). Same read-out and setting: for `C=CC[C@@H]1C=C[C@H](O/N=C(\C)CCN2CCCCc3nc(C)c(C)cc32)[C@H](CO)O1` the value was 3.98 µM (active). For the compound `CC1=CC(C)(C)Nc2ccc(CSc3ccccc3)cc21`, the AC50 was 3.98 µM (active). For `CCCCCC1=C2CNC(CCC)(C(=O)OC)C=C2C(C)C1=O` (configuration not stated), the AC50 was 20 µM (active). `CN(C)CCn1c(C(=O)O)cc2ccccc21`: the “activity, negative = inhibition” value is 6.42%. As to `CCCC/C=C/C(NC(=O)C(C)(C)C)c1ccccc1` (configuration not stated), the AC50 is 25.1 µM (active). Turning to `COc1ccccc1CN(Cc1cc2cc3c(cc2[nH]c1=O)OCCO3)Cc1nnnn1Cc1ccco1`, the AC50 was 10 µM (active). `COc1ccc(C(=O)N2CCC3(CCCN(C)C3)CC2)cc1`: the “activity, negative = inhibition” value is -16.3%.

Regarding `CCNc1ncc2nc(-c3cc(F)cc(F)c3)c(=O)n(-c3ccc(OC)cc3)c2n1`, the AC50 is 10 µM (active).

With `NC[C@@H]1O[C@H](O[C@@H]2[C@H](O[C@@H]3O[C@H](CO)[C@@H](COC[C@H]4O[C@@H](CN)[C@@H](O)[C@@H](O)[C@@H]4N)[C@@H]3O)[C@@H](O)[C@@H](N)C[C@H]2N)[C@@H](N)[C@H](O)[C@@H]1O`, the activity, negative = inhibition was -8.73% [at 25.6 µM]. In the case of `CN(C)C(=O)c1ccc(-c2nccc(N(C)Cc3ccco3)n2)cc1`, the “activity, negative = inhibition” value was 20.6%. Regarding `Cc1onc(C(=O)/C=C/N(C)C)c1C(=O)Nc1nccs1`, the AC50 entry is “inactive”. Consider `CC(CCc1ccccc1)NC(=O)C(=O)NCCO` (configuration not stated), for which the “activity, negative = inhibition” value was -10.8%. For the compound `Cc1ccc2nc(NC(=O)COC(=O)CSc3nc(C)cc(C)n3)sc2c1`, the “activity, negative = inhibition” value was 21.9%. The same measure, in the same setting: as for `Cc1nn(C)c(Cl)c1NC(=O)OCc1ccc(F)cc1`, the figure is -35.1%; as for `CCOC(=O)N1CCN(S(=O)(=O)Cc2ccccc2)CC1`, -5.12%; as for `CC(C)CC(=O)O/N=C1\C(=O)N(c2ccccc2)c2ccccc21`, 18.9% [at 2.29 µM]. For the compound `N#Cc1c(-n2ccnc2)cccc1-n1ccnc1`, the AC50 is 2 µM (active). On the same count and under the same terms, for `Cc1onc(-c2ccccc2)c1C(=O)NCCc1c[nH]c2ccccc12` the value was 8.91 µM (active). In the case of `CC(=O)Nc1ccc([N+](=O)[O-])cn1`, the “activity, negative = inhibition” value is 3.23%. With `CN(C)CCNC(=O)c1cc(Br)ccc1Cl`, the “activity, negative = inhibition” value is -12.1%. `O=C(c1cnccn1)N1CCC[C@@]2(CCN(Cc3ccncc3)C2)C1`: the AC50 is 15.8 µM (active). The same measure, in the same setting: as for `COc1ccc(C(C(=O)NC2CCCC2)N(Cc2ccc(F)cc2)C(=O)c2ccn[nH]2)cc1OC` (configuration not stated), the figure is 3.98 µM (active). Take `N#Cc1c(Cl)cccc1-n1ccnc1`: the AC50 was 1 µM (active). Take `CCOC(=O)CSc1nnc(CNC(=O)c2ccc(OC)cc2)n1C1CCCCC1`: the AC50 was 2 µM (active). In the case of `CC(C)n1nnnc1SCC(=O)NCCc1ccccc1`, the AC50 was 14.1 µM (active).

Regarding `O=C(Nc1ccc(S(=O)(=O)N2CCCC2)cc1)c1ccc(CN2CCOCC2)cc1`, the activity, negative = inhibition was -3.74% [at 2.29 µM]. Consider `COc1ccc(Oc2ncc3nc(CCc4ccccc4)c(=O)n(CCC#N)c3n2)cc1`, for which the AC50 was 1.58 µM (active). Take `CC(=O)NCCNc1ncnc2ccc(-c3ccc(C(=O)N(C)C)cc3)cc12`: the “activity, negative = inhibition” value was -20%. On to `C=CCCC(=O)Nc1nc(C)c(-c2csc(Nc3ccc(Cl)cc3)n2)s1`, for which the AC50 is 10 µM (active).

For `NS(=O)(=O)c1ccc(NCc2ccccc2OCc2ccccc2F)cc1`, the AC50 is 15.8 µM (active). Consider `Cc1ccc(NC2c3ncccc3C(=O)N2Cc2ccc(F)cc2)cc1` (configuration not stated), for which the AC50 was 4.47 µM (active).

Turning to `C#CCn1c(=O)c2c(ncn2C)n(C)c1=O`, the “activity, negative = inhibition” value is -5.18%. Consider `CCOC(=O)c1ccccc1NC(=O)/C(C)=C/C(=O)O`, for which the “activity, negative = inhibition” value was -19.6%. With `C/C(=N\NC(=O)c1cccc(F)c1)c1ccc(Br)s1`, the “activity, negative = inhibition” value was -16.5%. In the case of `O=C(O)c1ccc(SSc2ccc(C(=O)O)cn2)nc1`, the activity, negative = inhibition is -8.92% [at 11.4 µM]. Take `N#C/C(=C\c1c[nH]c2ccccc12)C(=O)c1ccc(O)c(O)c1`: the AC50 is 7.94 µM (active). For the compound `CC(=O)N1CCC2(CC1)CCN(c1cccc(-c3ccccc3)c1)CC2`, the “activity, negative = inhibition” value is -17.6%. For `c1ccc(-c2nccc(-c3ccc(-n4cnc5ccccc54)cc3)n2)nc1`, the “activity, negative = inhibition” value is -16.7%. For the compound `O=S(=O)(c1ccccc1)N1CCC2(CCN(Cc3ccccc3)CC2)CC1`, the “activity, negative = inhibition” value was -5.59%. As to `CC(C(=O)NC1CCCC1)N(C(=O)c1snc(C(N)=O)c1N)c1ccc2c(c1)OCCO2` (configuration not stated), the AC50 was 3.55 µM (active). For the compound `COc1ccccc1CCn1c(=O)c(-c2ccc(F)cc2)nc2cncnc21`, the AC50 is 3.98 µM (active).

Take `Cc1ccc(N(C(=O)Cn2nnc(-c3ccc(F)cc3)n2)C(CC(C)C)C(=O)NCC2CCCO2)cc1` (configuration not stated): the AC50 is 14.1 µM (active).

`CCCOc1ccc(CSC(CC(=O)O)C(=O)O)cc1` (configuration not stated): the “activity, negative = inhibition” value is -9.38%.

On to `COc1ccc(CNc2ncnc3ccc(-c4c(C)noc4C)cc23)c(OC)c1`, for which the AC50 was 3.16 µM (active).

In the case of `C#CCCCO/N=C1/C[C@@H](O)[C@@H](O)[C@@H]2[C@@H]3C(=O)N(CC)C(=O)[C@H]3CC[C@H]12`, the activity, negative = inhibition was -27.7% [at 11.4 µM].

The record behind these values is PubChem BioAssay AID1851 (National Center for Advancing Translational Sciences (NCATS), 2009).
